Source: PubChem BioAssay
VP16 counter – counter-screen for ROR gamma inhibitors: Gal4-VP16 reporter; 3.5% of 310,000 active; Potency, µM (doses to about 53.6 µM), inactives show at the top dose activity, negative = inhibition, actives largely listed as inhibitors; Drosophila S2 Gal4-VP16 UAS-luciferase, luminescence, 20 h; AID 2546;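 note: Gal4-VP16 expression switched on by copper sulfate through the metallothionein promoter; % is set by controls: 0 for no effect and ±100 for the full control effect; nearly all actives have a fitted effect of over 50% in size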
GLP1R ag – GLP-1 receptor (human) agonism. HEK293 GLP-1R CRE-luciferase, luminescence, 4-6 h; cells express a hypersensitive GLP-1R form. Potency, µM (top dose mostly 45.6 µM), for the others: at the top dose activation, usual class: activators. 0.007% of 380,000 active; note: % of control where 0% means no effect
Target sequence (P43220 whole entry, looked up): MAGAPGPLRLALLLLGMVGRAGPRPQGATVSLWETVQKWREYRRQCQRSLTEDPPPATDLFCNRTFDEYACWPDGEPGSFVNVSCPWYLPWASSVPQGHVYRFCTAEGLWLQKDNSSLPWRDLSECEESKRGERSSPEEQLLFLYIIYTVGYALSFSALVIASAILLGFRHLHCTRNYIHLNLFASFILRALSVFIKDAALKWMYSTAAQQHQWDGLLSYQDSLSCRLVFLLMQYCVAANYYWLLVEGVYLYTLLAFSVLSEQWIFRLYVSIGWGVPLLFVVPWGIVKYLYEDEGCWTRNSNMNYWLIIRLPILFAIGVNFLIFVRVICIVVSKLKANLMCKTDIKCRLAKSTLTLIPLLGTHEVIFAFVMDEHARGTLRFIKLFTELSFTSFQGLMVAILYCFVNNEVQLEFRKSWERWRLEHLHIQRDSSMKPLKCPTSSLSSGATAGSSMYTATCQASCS
RORg inh – ROR gamma (mouse) transcription inhibition | P51450 | Drosophila S2 Gal4-RORgamma UAS-luciferase reporter, 20 h | Potency, µM (top dose mostly 53.6 µM), without a hit: top-dose activity change, negative = inhibition, actives largely listed as inhibitors | 5.4% of 310,000 active | AID 2551; note: % is set by controls: 0 for no effect and ±100 for the full control effect; nearly all actives have a fitted effect of over 60% in size
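Schneider cells (Drosophila), stable Gal4 DBD–ROR gamma + UAS-luc; 1 hr cmpd preincubation; Cu2+ induction 700 uM final; 20 hr ambient; luminescence.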
GLP-1R inv ag – acts as inverse agonist at human GLP-1 receptor | Potency, µM (titrated, usually from 38.3 µM), for the others: at the top dose activity change, negative = inhibition, actives largely listed as inhibitors | AID 624417 | HEK293 GLP-1R CRE-luciferase, luminescence, 24 h; GLP-1R form is constitutively active | 1.6% of 410,000 active | P43220; note: % is set by controls: 0 for no effect and ±100 for the full control effect; nearly all actives have a fitted effect of over 55% in size
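GLP-1R inverse agonism mode: basal reporter luminescence in engineered HEK293 cells measured after one day of compound exposure at 37 deg C, with a 12 min room-temperature detection step.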
GLP1R cytotox – cytotoxic in the GLP-1 receptor inverse agonist counter-screen. HEK293 cAMP-luciferase reporter cells, luminescence, 24 h. Potency, µM (highest dose often 38.3 µM), for inactives: at the top dose activity change, negative = inhibition, actives largely listed as inhibitors. 0.13% of 410,000 active;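 note: loss of luciferase light is scored as toxicity; % is set by controls: 0 for no effect and ±100 for the full control effect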
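Seeding density was 200 cells/uL; after overnight-length (12 h) culture, 23 nL compounds went on for 24 h at 37 °C. Readout used a luciferase detection reagent, luminescence taken after 12 min at room temperature.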
Active calls of the source: *; ? = inconclusive; . = not tested or not shown; [ ] = dose if it differs, or a comment. Rows were chosen to be rich in hits. Some 5.9% of all compounds tested hit in one or more screens of this group. Calls come from the whole dose curve; as a rule, active = well fitted curve in the direction sought with a large enough effect; inconclusive = small, poorly fitted or top-dose-only effect, or another doubt; inactive = no such curve, though single readings can be large; an effect the other way counts as inactive or inconclusive. Potency is the fitted concentration of half-maximal effect.

SMILES	VP16 counter	GLP1R ag	RORg inh	GLP-1R inv ag	GLP1R cytotox
Cc1ccc(NC(=O)C2CCN(c3cc(C)nc4c(-c5ccc(Cl)cc5)c(C)nn34)CC2)c(C)c1	.	0%	.	9%	-2%
O=C(CSc1nnc(SCc2ccc(Cl)cc2)s1)N/N=C/c1c[nH]c2ccccc12	8.9µM*	4%	11µM*	?	?
CCO[Si](CCCN)(OCC)OCC	-19%	.	-7%	.	.
c1ccc(COc2cccc(CNCc3cccnc3)c2)cc1	10%[10 µM]	6%	5%	?	15%
O=C(Oc1ccc(Cl)c2cccnc12)c1cccc([N+](=O)[O-])c1	1.6µM*	27%	1.1µM*	5µM*	?
O=C(NCc1ccccc1)c1ccco1	-9%	21%	-2%	17%	20%
Cc1csc(C(=O)NN)c1N(C)C	?	12%	0.56µM*	-8%	-9%
COc1cc(/C=N/NC(=O)C(=O)NCC2CCCO2)ccc1O (stereo not given)	1%	0%	-3%	22%	6%
O=C(NC(=S)Nc1ccccc1Br)C1CCCC1	7.1µM*	17%	3.2µM*	?	-22%
COc1cc2c(cc1OC)C(c1cc(Br)ccc1F)N(C(=O)CCl)CC2 (stereo not given)	?	-6%	7.9µM*	?	?
O=C(NC(=S)NCC1CCCO1)c1ccccc1Br (stereo not given)	-17%	-7%	?	0%	11%
CCN(CC)S(=O)(=O)c1ccc2oc(C(=O)NC3CCCc4ccccc43)c(C)c2c1 (stereo not given)	-3%	1%	34%	8.9µM*	66%
CC1CC2(C)Oc3ccccc3C3OCC1(COC(=O)Nc1ccccc1)C(C)C32 (stereo not given)	29%	.	3%	.	.
CN1CCc2c(sc3c2C(=O)NC(c2ccccn2)N3)C1 (stereo not given)	0%	-4%	-14%	-2%	99%
Oc1c(C(c2ccccc2Cl)N2CCCC2)ccc2cccnc12 (stereo not given)	-80%	-4%	1.6µM*	3.5µM*	15%
CCC1=NN(C(=O)CCc2ccc3c(c2)OCO3)C(O)(C(F)(F)F)C1 (stereo not given)	3%	9%	11µM*	7%	12%
COc1ccc(Oc2cn[nH]c2-c2ccc(OCC(=O)NN)cc2O)cc1	0%	0%	-15%	?	0%
Cc1ccc(-c2nn(-c3ccccc3)cc2/C=N/n2c(-c3ccncc3)n[nH]c2=S)cc1	-4%	11%	-9%	19%	-2%
COCc1cc(CN2CCN(C)CC2)c(O)c2ncccc12	5.6µM*	-14%	3.2µM*	-17%	-20%
CC(C)C[C@@H](CC(=O)N[C@@H](CCCN)CC(=O)N[C@@H]1CCCC[C@H]1C(=O)N[C@H](CC(=O)N[C@@H](CCC(=O)O)CC(=O)O)Cc1ccccc1)NC(=O)[C@@H]1CCCC[C@H]1N	0%	.	10%	.	.
COc1ccc(Oc2ncc3nc(-c4ccc(F)cc4)c(=O)n(CCC#N)c3n2)cc1	-15%	.	3%	.	.
CCOc1ccc(C(=O)Cc2ccccc2)cc1	.	1%	.	4%	-1%
O=C(N/N=C/c1ccc([N+](=O)[O-])o1)C(O)c1ccccc1 (stereo not given)	-27%	-2%	3%	1%	-13%
COc1ccc2nc3c(nc2c1)CCCC3	0%	10%	12%	84%	12%
CCN(CC)S(=O)(=O)c1ccc2c(c1)N(CC(=O)Nc1ccc(F)cc1F)C(=O)C1CCCN21 (stereo not given)	.	.	.	21%	5%
SMILES	VP16 counter	GLP1R ag	RORg inh	GLP-1R inv ag	GLP1R cytotox
CCCCCc1nc2sc3c(c2c(=O)n1NC(=O)c1ccc([N+](=O)[O-])cc1)CC(C)(C)OC3	-87%	1%	22µM*	10µM*	-10%
COc1ccc(NS(=O)(=O)c2ccc(-n3cnnn3)cc2)cc1OC	10µM*	2%	-5%	0%	-3%
COCCNC(=O)/C(C#N)=C/c1ccc(O)c([N+](=O)[O-])c1	-20%	0%	2%	7%	-9%
N#Cc1c(-c2ccccc2)cc(-c2ccccc2)nc1SCC(O)CS(=O)(=O)Cc1ccccc1 (stereo not given)	.	.	.	?	1%
CC(C)(C)OC(=O)N1CCC(c2c(C(=O)NCCN3CCC(Cc4ccccc4)CC3)cnn2-c2cccc(Cl)c2)CC1	.	.	.	?	-14%
COc1cnc(-c2ccccn2)nc1Sc1cccc(Cl)c1	8.9µM*	-8%	2µM*	?	?
CC(=O)Nc1ccc(NCc2cccs2)cc1	?	2%	14%	1%	1%
CC(C)N(Cc1ccccc1)C(=S)NC1CCCCC1	?	4%	13µM*	?	-22%
COC(=O)c1cc(NC(=O)c2cc(-c3ccccc3Cl)oc2C(F)(F)F)ccc1N1CCOCC1	-5%	13%	18%	4µM*	-29%
CCSc1nc2ccccc2c(=O)n1C1CCOC(C)(C)C1 (stereo not given)	-1%	23%	-14%	?	-5%
C=CCOc1ccc(/C=N/NC(=O)c2c(C)nc3ccc(Cl)cn23)cc1	10µM*	5%	2.2µM*	1%	-9%
C=CCOC(=O)N[C@@H](c1ccc(Br)cc1)C(C(C)=O)C(C)=O	-3%	.	-14%	.	.
COc1cccc(NC(=O)CCSc2nc(-c3ccco3)cc(C(F)(F)F)n2)c1	.	.	.	?	-9%
Cc1noc(C)c1-c1ccc(C(=O)Nc2ccc(C(C)C)cc2)c2occc12	.	0%	.	4.5µM*	-7%
Cc1cccc(NC(=S)NC(C)C(c2ccccc2)N2CCN(C)CC2)c1C (stereo not given)	-8%	5%	11µM*	?	-22%
Cc1cc(C)c(NC(=S)NCC2CCN(C(C)c3ccccc3)C2)c(C)c1 (stereo not given)	?	7%	7.9µM*	?	-29%
Cc1c(C(=O)N(Cc2ccccc2Cl)C2CCS(=O)(=O)C2)oc2ccccc12 (stereo not given)	-8%	14%	-40%	10µM*	-31%
CCCCNC(=O)CC1Nc2cc(C)c(C)cc2NC1=O (stereo not given)	.	1%	.	8%	-7%
CCOc1cc(CNCc2ccncc2)cc(Br)c1OCc1ccccc1F	?	7%	33%	11µM*	-3%
CCn1c(=N)n(CC(=O)c2cccc([N+](=O)[O-])c2)c2ccccc21	-2%	?	-25%	18%	9%
Cc1ccc(S(=O)(=O)N2CCN(C(=O)c3cc4c(s3)CCCC4)CC2)c(C)c1	.	-2%	.	-14%	-2%
CC1=NN(C(=O)c2ccc(C)o2)C(O)(c2ccccc2)C1 (stereo not given)	6.3µM*	1%	3.2µM*	-20%	-18%
Cc1ccc(-n2c(CNc3ccc(C)c(Cl)c3)n[nH]c2=S)cc1	-17%	1%	2.5µM*	?	4%
COc1ccc(Cl)cc1NC(=O)NCc1ccco1	4%	-8%	31%	?	-22%
O=C(CCCN1C(=O)/C(=C/c2ccccc2)SC1=S)Nc1ccccc1O	?	1%	4.5µM*	0%[7.66 µM]	-9%[7.66 µM]
N=C(N)c1ccc(OCCCOc2ccc(C(=N)N)cc2)cc1	.	3%	.	.	.
Cc1ccc(-c2cnc(N)n2C)cc1C	?	-3%	20µM*	4%	?
